Rows were chosen to be rich in hits. Some 18% of all compounds tested hit in one or more screens of this group.
DT40 TDP1 no CPT: qHTS for Inhibitors of human tyrosyl-DNA phosphodiesterase 1 (TDP1): qHTS in cells in absence of CPT; DT40 Tdp1-/- hTDP1 cells, no CPT, ATP luminescence, 48 h; Potency, µM (titrated, usually from 46.2 µM), inactives show at the top dose activity change, negative = growth inhibition, actives largely listed as inhibitors; actives 15% (n = 420,000); AID 686978, 2013; note: nearly all actives have a fitted effect of over 55% in size
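Compound effects on proliferation are scored in DT40 Tdp1-/-;hTDP1 cells in the absence of CPT. ATP levels (CellTiter-Glo luminescence) are recorded after a ≥48 hr, 37 °C incubation.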
TDP1 block: blocks human tyrosyl-DNA phosphodiesterase 1 | Q9NUW8 | AID 485290 | recombinant TDP1, AlphaScreen DNA substrate cleavage | actives 0.28% (n = 350,000) | Potency, µM (highest dose often 130 µM), inactives show at the highest dose activity change, negative = inhibition, most hits filed as inhibitors; note: nearly all actives have a fitted effect of over 40% in size
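AlphaScreen read-out: signal falls as enzyme removes the 3' tyrosine-FITC from a 5'-biotinylated DNA oligo (15 nM, 5 min, RT). Enzyme was E. coli-made recombinant Tdp1 at 1 nM, exposed to compound for 15 min beforehand; beads 10 ug/ml, 10 min.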
PLK1 PBD inh: PLK1 (human) polo-box domain binding inhibition; Plk1 PBD binding of FITC phosphopeptide, fluorescence polarization; P53350; actives 2.8% (n = 360,000); Potency, µM, without a hit: max response, negative = inhibition, hits mostly inhibitors; note: series mostly up to about 57 µM; nearly all actives have a fitted effect of over 65% in size
DT40 TDP1 CPT: growth inhibition of DT40 Tdp1-/-;hTDP1 cells with camptothecin (screen for TDP1 inhibitors); Potency, µM (titrated, usually from 46.2 µM), inactives show at the highest dose activity change, negative = growth inhibition, hits mostly inhibitors; actives 12% (n = 420,000); chicken DT40 Tdp1-/-;hTDP1 cells + 20 nM CPT, ATP luminescence, 48 h; note: nearly all actives have a fitted effect of over 55% in size
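Chicken DT40 Tdp1-/- cells complemented with human TDP1, 400 cells/well, exposed to compounds plus 20 nM camptothecin for at least 48 h at 37 C; viability read as ATP content by CellTiter-Glo luminescence.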
KAT2A inh: inhibitors of human GCN5L2 histone acetyltransferase; Q92830; GCN5L2 HAT assay, ThioGlo1 CoA-SH fluorescence; Potency, µM (highest dose often 58.9 µM), inactives show at the highest dose activity change, negative = inhibition, actives largely listed as inhibitors; actives 0.21% (n = 390,000); AID 504327
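qHTS, 1536-well. 20nM enzyme, pH 7.5 HEPES/EDTA/Tween-20 buffer; 15 min compound preinc., RT. Start: 75uM H3(1-25), 70uM AcCoA, 50uM ThioGlo1. Read Ex340/Em540 at t=0 (autofluorescence flag) and t=20 min.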
VDR inhibitor: vitamin D3 receptor (human) inhibition; P11473; VDR-SRC2-3 peptide fluorescence polarization, 2 h; Potency, µM, for the others: max response, negative = inhibition, most hits filed as inhibitors; actives 0.93% (n = 400,000)
Target sequence (P11473 whole entry, looked up): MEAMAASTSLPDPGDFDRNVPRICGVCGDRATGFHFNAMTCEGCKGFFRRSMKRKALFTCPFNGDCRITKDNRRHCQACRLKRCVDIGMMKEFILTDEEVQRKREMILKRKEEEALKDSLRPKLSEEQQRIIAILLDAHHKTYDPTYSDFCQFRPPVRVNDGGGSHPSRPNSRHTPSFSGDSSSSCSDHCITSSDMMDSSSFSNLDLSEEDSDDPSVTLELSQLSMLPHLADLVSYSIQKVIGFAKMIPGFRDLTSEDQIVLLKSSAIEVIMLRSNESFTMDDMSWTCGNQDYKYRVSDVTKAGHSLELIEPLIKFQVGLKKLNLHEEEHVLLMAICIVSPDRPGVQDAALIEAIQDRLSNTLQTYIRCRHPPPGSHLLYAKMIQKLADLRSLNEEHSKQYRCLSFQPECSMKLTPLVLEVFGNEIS
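VDR–SRC2-3 interaction, FP format. Cmpds 23 nl via pintool, brief spin, 2 h ambient incubation.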
Numbers without * were called inactive; ? = inconclusive; · = no result given; [ ] = dose if it differs, or a comment. Calls come from the whole dose curve; as a rule, active = well fitted curve in the direction sought with a large enough effect; inconclusive = small, poorly fitted or top-dose-only effect, or another doubt; inactive = no such curve, though single readings can be large; an effect the other way counts as inactive or inconclusive. % is set by controls: 0 for no effect and ±100 for the full control effect; potency is the fitted concentration of half-maximal effect.

SMILES | DT40 TDP1 no CPT | TDP1 block | PLK1 PBD inh | DT40 TDP1 CPT | KAT2A inh | VDR inhibitor
COc1cc(NC(=O)c2cccc3c2C(=O)N(C2CCCCC2)C3)cc(OC)c1 | ? | 0.0% | · | -6.2% | -5.5% | -5.8%
Cc1ccc2c(c1)Sc1c(ccc3ccccc13)N2 | ? | 10.6% | ? | ? | -7.2% | -17.8%
Clc1ccc(C2Nc3cccc4cccc(c34)N2)c(Cl)c1 | ? | · | 0.5% | ? | · | -3.3%
COC(=O)[C@@H]1C[C@H]2CC[C@H](O)C[C@H]2N1Cc1ccc(C)s1 | 7.4% | 3.3% | 3.3% | -13.1% | -5.6% | -10.9%
COc1cc(/C=C2\CC/C(=C\c3ccc(OCCO)c(OC)c3)C2=O)ccc1OCCO | 23.1µM* | 2.4% | 1.7% | ? | -6.2% | -3.6%
CCC1(C2CCN(Cc3ccccn3)CC2)NC(=O)N(CC2COc3ccccc3O2)C1=O (stereo not drawn) | -7.2% | · | · | -7.5%[9.04 µM] | · | ·
CCCn1c(SCc2nc(-c3cc(OC)ccc3OC)no2)nnc1-c1ccc(Cl)cc1 | 14.6µM* | 4.9% | · | 13µM* | -11.0% | 4.5%
O=c1[nH]c(C2CCN(S(=O)(=O)/C=C/c3ccccc3)CC2)nc2c1nnn2Cc1ccc(F)cc1 | 18.4µM* | · | -1.6% | 20.6µM* | -13.1% | 12.6%
c1ccc(CNc2nc(NCCc3ccncc3)c3sccc3n2)cc1 | 10.3µM* | · | -2.9% | 18.4µM* | · | ·
Oc1ccc2ccccc2c1/C=N/c1nc2c(s1)CCCC2 | 29.1µM* | 3.8% | 13.4µM* | ? | -1.5% | 3.8%
C[C@@H](C(=O)NCc1cccc2ccccc12)[C@H]1C[C@]1(C)[C@H](NC(=O)OCc1ccccc1)c1ccccc1 | · | -2.7% | · | · | · | ·
COc1cccc(C(=O)Nc2ccc(C(=O)c3ccccc3)cc2)c1 | 16.4µM* | · | 2.7% | -18.9% | -6.9% | -7.5%
CC(C)(C)c1ccc(C2C(C(=O)c3ccco3)=C(O)C(=O)N2CC2CCCO2)cc1 (stereo not drawn) | 18.4µM* | 11.7% | -4.7% | ? | -0.9% | -3.7%
CCCN(C(=O)c1cc2c(s1)-c1ccccc1SC2)c1ccccc1F | 16.4µM* | -10.1% | · | ? | -10.0% | 2.5%
O=C(NCC1CCN(Cc2ccccc2F)CC1)Nc1ccccc1F | -0.5% | · | -3.4% | -14.2% | 3.7% | 5.2%
CNc1nc(NCCOc2ccccc2Cl)c2sccc2n1 | 9.2µM* | · | -6.0% | 9.2µM* | · | ·
Cn1ncc2c(Nc3cccc([N+](=O)[O-])c3)ncnc21 | ? | 0.4% | -6.3% | -19.5% | -6.0% | -4.7%
Cc1ccc(CN2CCOc3ccc(CN4CCC(Oc5cccnc5)CC4)cc3C2)o1 | ? | · | · | 5.9%[9.04 µM] | · | ·
CC(C)Cn1c(SCC(=O)NC(=O)NC2CCCC2)nc2ccccc21 | 16.4µM* | 0.0% | -2.1% | 25.9µM* | -10.0% | -5.4%
CCCn1c(C(O)c2ccc(OC)cc2)nc2ccccc21 (stereo not drawn) | -30.0% | 4.4% | -14.7% | ? | 1.6% | -7.6%
CC(C)c1ccc(NC2CCCN(C(=O)c3cccnc3)C2)cc1 (stereo not drawn) | ? | 2.5% | -12.0% | ? | -7.0% | 15.4%
CC(C)(C)NC(=O)NC12CC3CC(CC(C3)C1)C2 | -9.0% | 6.3% | -12.8% | 4.8% | -2.8% | -20.7%
CCNc1ncc2nc(-c3ccc(Cl)cc3)c(=O)n(Cc3cccs3)c2n1 | -15.4% | · | · | -17.8% | -6.8% | -21.4%
CC(C)(C)c1ccc(-c2nnc3sc(-c4ccccn4)nn23)cc1 | ? | 2.5% | 21.2µM* | ? | -15.1% | ?
COc1ccc(Cl)cc1N(CC(=O)NC(C)(C)C)S(=O)(=O)c1ccc(C)c([N+](=O)[O-])c1 | 20.6µM* | 7.0% | -10.8% | 16.4µM* | -1.8% | -6.1%

Screening data as filed in PubChem.
